Bioassay records deposited in PubChem BioAssay by National Center for Advancing Translational Sciences (NCATS).
Sm TGR block – qHTS Assay for the Inhibitors of Schistosoma Mansoni Peroxiredoxins. Schistosoma mansoni thioredoxin glutathione reductase (TGR), Q962Y6. purified TGR, DTNB reduction, TNB absorbance 405 nm. Potency, µM (series often up to 114 µM), actives largely listed as inhibitors. 360,000 tested, 3% active. AID 485364, 2010; further: nearly all actives have a fitted effect of over 60% in size
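Kinetic colorimetric format: TGR-catalysed, NADPH-driven DTNB reduction monitored via TNB absorbance. Enzyme dispensed at 20 nM; compound exposure 15 min at room temperature before reaction start.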
AmpC inh no detg – qHTS Inhibitors of AmpC Beta-Lactamase (assay without detergent); Potency, µM (top dose mostly 57.1 µM), usual class: inhibitors; AID 485341, 2010; P00811; AmpC nitrocefin hydrolysis, absorbance 480 nm, 0.0001% Triton; 330,000 tested, 0.52% active; further: nearly all actives have a fitted effect of over 20% in size
Target sequence (P00811 whole entry, looked up): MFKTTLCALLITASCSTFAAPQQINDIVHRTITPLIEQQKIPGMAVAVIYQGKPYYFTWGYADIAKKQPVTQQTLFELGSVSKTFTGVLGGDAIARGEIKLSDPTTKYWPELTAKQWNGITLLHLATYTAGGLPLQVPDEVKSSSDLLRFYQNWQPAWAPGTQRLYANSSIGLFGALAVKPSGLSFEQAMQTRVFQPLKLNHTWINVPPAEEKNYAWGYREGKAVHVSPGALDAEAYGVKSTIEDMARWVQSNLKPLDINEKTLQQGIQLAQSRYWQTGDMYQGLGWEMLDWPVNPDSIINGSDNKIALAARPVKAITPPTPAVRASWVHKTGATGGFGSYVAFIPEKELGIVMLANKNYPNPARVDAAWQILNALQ
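20 mM phosphate pH 7.0 + 0.01% (detergent screen) or 0.0001% Triton X-100; 5.3 nM AmpC reagent; cpd preinc 15 min RT; nitrocefin (800 uM stock) to start; A480 q20 s × 4 min; Activity was normalised to no-enzyme and no-compound control wells.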
AmpC inh detg – qHTS Inhibitors of AmpC Beta-Lactamase (assay with detergent). AmpC hydrolysis of nitrocefin, absorbance 480 nm, 0.01% Triton. Potency, µM (highest dose often 114 µM), most hits filed as inhibitors. 370,000 tested, 0.041% active. AID 485294, 2010; further: nearly all actives have a fitted effect of over 25% in size
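20 mM phosphate pH 7.0 + 0.01% (detergent screen) or 0.0001% Triton X-100; 5.3 nM AmpC reagent; cpd preinc 15 min RT; nitrocefin (800 uM stock) to start; A480 q20 s × 4 min; Activity was normalised to no-enzyme and no-compound control wells.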
SARS PLP yeast – qHTS of Yeast-based Assay for SARS-CoV PLP. Potency, µM (series often up to 32.9 µM), usual class: activators. 330,000 tested, 0.19% active. S. cerevisiae expressing SARS-CoV PLpro, growth rescue; calls by dose curve; further: nearly all actives have a fitted effect of over 55% in size
Pf growth 48h – Primary qHTS for delayed death inhibitors of the malarial parasite plastid, 48 hour incubation. P. falciparum luciferase growth in erythrocytes, 48 h. Potency, µM (top dose mostly 28.7 µM), most hits filed as inhibitors. 310,000 tested, 5.9% active
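Read-out is firefly luciferase luminescence from an integrated reporter in P. falciparum, so falling signal marks reduced parasite growth. Infected erythrocytes were at 2% hematocrit and 0.1% parasitemia (final) in Albumax-supplemented RPMI 1640.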
Pf growth 96h – Primary qHTS for delayed death inhibitors of the malarial parasite plastid, 96 hour incubation; 320,000 tested, 6.9% active; P. falciparum luciferase reporter growth, 96 h; Potency, µM (highest dose often 28.7 µM), hits mostly inhibitors
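Plates of compound plus infected erythrocytes (2% hematocrit, 0.05% parasitemia final) incubate 96 hours, 37 C, 5% CO2. Detection reagent added; reduced luminescence from the parasites' luciferase reporter flags inhibition.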
Hits are given with their value; 0 = inactive; ? = inconclusive; - = no result shown; [ ] = remark or other dose. A selection: hits, their analogues and other compounds. The true share with any hit is near 12%. Unless noted, the call rests on the fitted dose curve; in most records, active means well fitted curve in the direction sought with a large enough effect; inconclusive means small, poorly fitted or top-dose-only effect, or another doubt; inactive means no such curve, though single readings can be large; an effect the other way counts as inactive or inconclusive.

SMILES	Sm TGR block	AmpC inh no detg	AmpC inh detg	SARS PLP yeast	Pf growth 48h	Pf growth 96h
CCN(CC)CCOC(=O)c1ccc(NC(=O)C(C)NC(=O)C23CC4CC(CC(C4)C2)C3)cc1 (stereo not given)	0	0	0	0	0	12µM
CC(C)(C)CC(C)(C)NCC(O)COc1c(F)cc(Br)cc1F (stereo not given)	0	0	?	0	-	0.586µM
Cc1ccc2c(c1)N(CCC(=O)NCCCOC(C)C)C(=O)C(C)O2 (stereo not given)	0	0	0	0	0	?
CCOc1ccccc1OCCCC(=O)N1CCN(S(=O)(=O)c2ccc(Cl)cc2)CC1	0	0	0	0	13.1µM	?
CCOC(=O)CSc1nc2sc3c(c2c(=O)n1-c1ccc(OC)cc1)CCN(C)C3	0	0	0	0	1.9µM	1.5µM
Cc1ccc(C(=O)Nc2cccnc2)cc1S(=O)(=O)N1CCCCC1	0	0	0	0	?	2.1µM
CCOc1ccc(Cn2nnc(C(=O)Nc3cccc(SC)c3)c2N)cc1	0	-	?	-	-	-
Cn1c(=O)c2c(nc(N/N=C/c3cccs3)n2Cc2ccccc2)n(C)c1=O	0	0	0	0	?	10µM
O=C(CCCCn1c(=O)c2ccccc2n(Cc2ccccc2Cl)c1=O)NCCc1ccccc1	0	-	0	-	-	-
CN(C(=O)C1CCOC1)c1nnc(-c2ccccn2)s1 (stereo not given)	0	0	0	0	0	13µM
CN1C(C(=O)NC(C)(C)C)=CC(c2ccc3c(c2)OCO3)=NS1(=O)=O	0	-	0	-	-	-
CCCOc1ccc(C2c3c(-c4ccccc4O)n[nH]c3C(=O)N2Cc2ccncc2)cc1OCC (stereo not given)	0	-	0	-	-	-
C/C=C/C(=O)Nc1cccc(C2=NOC3(C2)C[C@@H](C(N)=O)N(C(=O)C(c2ccccc2)c2ccccc2)C3)c1 (stereo not given in full)	0	0	0	0	11.7µM	13.1µM
COC(=O)C1CCN(C2CC(=O)N(c3cc(C)cc(C)c3)C2=O)CC1 (stereo not given)	?	0	0	0	0[5.75 µM]	0
COc1cccc(C2=NN(C(=O)c3cccs3)C(O)(C(F)(F)F)C2)c1 (stereo not given)	0	0	0	0	3.7µM	0
CCOc1ccc(CNC(=O)CCC(=O)N2CC(C)Sc3ccccc32)cc1 (stereo not given)	0	-	0	-	-	-
O=C(Cn1c(=O)n(-c2ccc(Cl)cc2)c(=O)c2oc3ccccc3c21)Nc1ccccc1	0	-	0	-	-	-
Cc1ccc2c(c1)nnn2C1CCN(C(=O)C23CC4CC(CC(C4)C2)C3)CC1	0	0	0	0	?	13µM
S=C(NCc1ccccc1)Nc1nccs1	3.2µM	0	?	0	?	0
COCCn1c(CCC(=O)Nc2ccc(OC)c(OC)c2)nc2cccnc21	0	-	0	-	-	-
O=S(=O)(Nc1nc2ccccc2s1)c1ccc(Br)s1	0	32µM	?	0	0	0
CN(Cc1ccon1)C(=O)CC1C(=O)NCCN1Cc1cccc(F)c1F (stereo not given)	?	0	0	0	0	?
CCCCC[C@H](O)/C=C/[C@@H]1[C@H]2C/C(=C/CCCC(=O)O)O[C@H]2C[C@H]1O	-	-	-	-	0	0
CC(C)(C)OC(=O)N[C@@H](Cc1ccccc1)c1nnc(S(=O)(=O)Cc2cccc(F)c2)o1	0.398µM	0	25.1µM	0	?	?
CC(c1nnnn1C1CCCCC1)N(Cc1ccccc1)Cc1cccnc1 (stereo not given)	0	0	0	0	10µM	0
SMILES	Sm TGR block	AmpC inh no detg	AmpC inh detg	SARS PLP yeast	Pf growth 48h	Pf growth 96h
OC(C#CCN1CCCCCC1)(c1ccccc1)c1cccnc1 (stereo not given)	14µM	0	0	0	?	12µM
Cc1cccc(N2CCN(C(=O)C3CCN(C(=O)c4cc5sccc5n4C)CC3)CC2)c1C	0	-	0	-	-	-
COc1ccc(Cl)cc1NC(=O)CSc1nc(-c2ccco2)cc(C(F)(F)F)n1	0	-	0	-	-	-
CCCC1=[N+](CC(=O)c2ccc(Br)cc2)CCn2cccc21	?	0	0	0	11.7µM	?
CCOc1ccccc1OCCC(=O)N1CCN(S(=O)(=O)c2ccccc2[N+](=O)[O-])CC1	0	0	0	0	11.7µM	?
CCOC(=O)C1C(C(=O)NN)C1C(=O)Nc1ccccc1 (stereo not given)	0	0	?	0	13µM	0
COc1ccc(CNC(=O)C2CCN(C(=O)c3csc(Nc4ccc(C)cc4)n3)CC2)cc1	0	0	0	0	8.3µM	0
CCOC(=O)c1c(C)oc2nc(C)nc(NCCCN3CCN(c4cccc(C)c4)C(C)C3)c12 (stereo not given)	0	-	0	-	-	-
O=C(Nc1cc(C(F)(F)F)ccc1N1CCOCC1)c1ccc(Cl)nc1	0	0	0	?	9.3µM	-
Clc1cccc(CN2C3=NCCCN3c3ccccc32)c1	0	0	0	0	0	?
COc1c(OC(C)=O)ccc(/C=N\NC(=O)c2ccc(Br)cc2)c1[N+](=O)[O-]	0	0	0	0	0	?
Cc1ccc(N(CC(=O)NC(C)(C)C)C(=O)CNC(=O)c2cccs2)cc1	-	0	0	0	7.4µM	0
CCOc1ccc(C(=O)c2cn(CC(=O)Nc3cccc(OC)c3)c3cc4c(cc3c2=O)OCCO4)cc1	0	-	0	-	-	-
COc1ccc(-c2[nH]c(-c3ccccc3)nc2SCC(=O)Nc2ccc3c(c2)OCO3)cc1	?	-	0	-	-	-
Cc1c(Cc2ccccc2)c(=O)oc2cc(OCc3ccc(C(=O)O)cc3)ccc12	-	0	0	0	0	0
O=C(/C=C/c1ccccc1)NC1CC2CCCC(C1)N2Cc1ccccc1 (stereo not given)	0	0	0	0	?	2.3µM
c1ccc(CN2C3=NCCCN3c3ccccc32)cc1	0	0	0	0	8.28µM	0
CCOC(=O)/C(C(=Nc1ccccc1)Nc1ccccc1)=C(\C)O	0	0	?	0	0	10µM
Nc1nonc1-n1nnc(C(=O)N/N=C/c2ccccc2Cl)c1-c1ccc2c(c1)OCO2	0	?	0	0	2.9µM	0.66µM
CC1CCN(S(=O)(=O)c2ccc(NC(=O)C3CCN(C(=O)c4ccco4)CC3)cc2)CC1	?	0	0	0	?	0
CC(C)(C)OC(=O)N1CCC(c2c(C(=O)NCC3CCN(C4CCCC4)C3)cnn2-c2cccc(Cl)c2)CC1 (stereo not given)	0	0	?	0	?	0
O=C1NCCN(Cc2ccc(Cl)c(F)c2)C1CC(=O)N1CCCCO1 (stereo not given)	25µM	0	0	0	?	0
CCc1ccc(NC(=O)c2ccc3c(c2)c(C)c(C)n3Cc2ccccc2)cc1	0	-	0	-	-	-
CN(CC1CCOCC1)C(=O)CC1C(=O)NCCN1Cc1ccc(Cl)c(F)c1 (stereo not given)	28µM	0	0	0	0	0
